From PubChem BioAssay (Tox21)
“And” between values parts separate entries of the source, which are not always exact repeats. Identical values can stand only once. Records with an inconclusive call do not appear. The source made the active and inactive calls. Unless noted, the call rests on the fitted dose curve; in most records, active means well fitted curve in the direction sought with a large enough effect in the repeat runs; inconclusive means weak or mixed curves; inactive means no such curve, though single readings can be large; an effect the other way counts as inactive or inconclusive.

Key:
[1] = qHTS assay to identify small molecule agonists of the hypoxia (HIF-1) signaling pathway - cell viability counter screen (AID 1224844; calls by dose curve; further: nearly all actives have a fitted effect of over 50% in size)
How it was run: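 HRE-bla ME-180; 0.5% dFBS; cpd 17 h, 37C, 5% CO2; CellTiter-Glo lum., 30 min RT, post-FRET read, same wells.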

[2] = qHTS assay to identify small molecule agonists of H2AX (AID 1224845; active means well fitted activation curve with a large enough effect in the signal ratio in the repeat runs, not every such curve was filed as active; the % refers to the signal ratio)
How it was run: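 Wild-type CHO-K1 cells, plated overnight, exposed 3hr at 37C to 15 concentrations (0.76% DMSO final). Lysed, then HTRF anti-pH2AX (S139) cryptate and anti-H2AX-d2 antibodies, 24 hr room temperature; 665/620 nm emission read.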

[3] = qHTS assay to identify small molecule agonists of the hypoxia (HIF-1) signaling pathway (AID 1224846; active means well fitted activation curve with a large enough effect in the signal ratio in the repeat runs, not every such curve was filed as active; the % refers to the signal ratio)
How it was run: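 Reporter induction in HRE-bla ME-180 cells is taken as agonism: cells sit 5 hrs after plating, receive compounds or DMSO only, incubate 17 hrs at 37C under 5% CO2, and are loaded with CCF4-AM for beta-lactamase FRET measurement.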

[4] = qHTS assay to identify small molecule agonists of H2AX - cell viability counter screen (AID 1224847; calls by dose curve; further: top concentration of the series differs between compounds; nearly all actives have a fitted effect of over 30% in size)
How it was run: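 Quantitative HTS viability measurement: CHO-K1 wild-type cells in serum (10% FBS) medium, short 3 hr drug exposure at 37C with 0.76% DMSO, CellTiter-Glo luminescent detection.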

[5] = qHTS RealTime-Glo MT Cell Viability Assay in HEK293 cells - 32 hour (AID 1224868); further: nearly all actives have a fitted effect of over 50% in size; further: potency means the concentration at half of the fitted maximal effect
How it was run: (§1)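 HEK293 cells seeded with NanoLuc/prosubstrate reagent, rested 5 h at 37 C, then dosed and kept at 37 C up to 40 h. Nonlytic real-time luminescence from viable cells read at 0, 8, 16, 24, 32 and 40 h.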

[6] = A CellTox Green Cytotoxicity Assay to monitor cytotoxicity in HEK293 cells - 0 hour (AID 1224869); further: nearly all actives have a fitted effect of over 50% in size
How it was run: (§2)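 Tox21 screen in HEK293: membrane-impermeant cyanine dye fluoresces on binding dead-cell DNA; compound pinned 5 h post-seeding, plates held at 37 C, signal read repeatedly through 40 h.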

[7] = A CellTox Green Cytotoxicity Assay to monitor cytotoxicity in HEK293 cells - 40 hour (AID 1224871); further: nearly all actives have a fitted effect of over 45% in size
How it was run: as §2

[8] = qHTS RealTime-Glo MT Cell Viability Assay in HEK293 cells - 16 hour (AID 1224872); further: nearly all actives have a fitted effect of over 50% in size; further: potency means the concentration at half of the fitted maximal effect
How it was run: as §1

[9] = qHTS RealTime-Glo MT Cell Viability Assay in HEK293 cells - 40 hour (AID 1224874); conditions: RealTime-Glo luminescence; max response: stronger effect = lower value; further: nearly all actives have a fitted effect of over 50% in size; further: potency means the concentration at half of the fitted maximal effect
How it was run: (§3)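 HEK293 + NanoLuc + prosubstrate, 600 cells/well; 5 h, 37 C/5% CO2; compound 23 nL in DMSO by pintool; 37 C; luminescence read at 0, 8, 16, 24, 32 and 40 h time points.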

[10] = A CellTox Green Cytotoxicity Assay to monitor cytotoxicity in HEK293 cells - 24 hour (AID 1224875); further: series mostly up to about 77 µM; nearly all actives have a fitted effect of over 45% in size
How it was run: as §2

[11] = qHTS RealTime-Glo MT Cell Viability Assay in HepG2 cells - 32 hour (AID 1224877); further: nearly all actives have a fitted effect of over 55% in size
How it was run: (§4)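 HepG2 cells (600/well) were dispensed with RealTime-Glo reagents, incubated 5 h at 37 °C, then treated with compounds in DMSO for up to 40 h. Nonlytic NanoLuc luminescence reflecting viable cells was read at each stated time point.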

[12] = A CellTox Green Cytotoxicity Assay to monitor cytotoxicity in HepG2 cells - 24 hour (AID 1224878); further: nearly all actives have a fitted effect of over 45% in size
How it was run: (§5)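 Measurements at 0, 8, 16, 24, 32 and 40 h of treatment captured CellTox Green fluorescence in HepG2 cells that had been co-plated with reagent and preincubated 5 h at 37 C/5% CO2.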

[13] = A CellTox Green Cytotoxicity Assay to monitor cytotoxicity in HepG2 cells - 40 hour (AID 1224879); further: nearly all actives have a fitted effect of over 40% in size
How it was run: as §5

[14] = qHTS RealTime-Glo MT Cell Viability Assay in HEK293 cells - 0 hour (AID 1224880); further: top concentration of the series differs between compounds; nearly all actives have a fitted effect of over 45% in size
How it was run: as §3

[15] = A CellTox Green Cytotoxicity Assay to monitor cytotoxicity in HepG2 cells - 16 hour (AID 1224876); further: nearly all actives have a fitted effect of over 45% in size
How it was run: as §5

[16] = qHTS RealTime-Glo MT Cell Viability Assay in HepG2 cells - 8 hour (AID 1224873); further: nearly all actives have a fitted effect of over 55% in size
How it was run: (§6)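 HepG2 cells (600/well) mixed with RealTime-Glo MT reagent, settled 5 h at 37 C/5% CO2 before compound addition. Nonlytic NanoLuc luminescence from viable-cell prosubstrate reduction read repeatedly during 40 h treatment at 37 C.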

[17] = qHTS assay to identify small molecule antagonists of the estrogen related receptor (ERR) signaling pathway from Tox21 library (AID 1224848); further: nearly all actives have a fitted effect of over 50% in size
How it was run: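 Quantitative high-throughput format: ERR reporter cells (2,000/well) pre-incubated 6 h, treated 18 h at 37 C with compounds in DMSO alongside positive and negative controls, then read by ONE-Glo luminescence.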

[18] = qHTS assay to identify small molecule agonists of the estrogen related receptor (ERR) signaling pathway from Tox21 library (AID 1224849; calls by dose curve; further: nearly all actives have a fitted effect of over 15% in size)
How it was run: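 Tox21 compounds tested for ERR agonism in an NTP reporter cell line: 18 h treatment at 37 C, then ONE-Glo luminescence.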

[19] = qHTS RealTime-Glo MT Cell Viability Assay in HepG2 cells - 24 hour (AID 1224867); further: nearly all actives have a fitted effect of over 50% in size
How it was run: as §4

[20] = qHTS RealTime-Glo MT Cell Viability Assay in HepG2 cells - 40 hour (AID 1224870); further: nearly all actives have a fitted effect of over 50% in size
How it was run: as §6
On the % scale 0 is the no-effect control and ±100 the full control effect.

CCCCCCCC=O
inactive: outcome [1] | outcome [2] | outcome [3] | outcome [4] | Potency [5] | outcome [6] | Potency [7] | Potency [8] | max response [9] 1.74% and 27% | Potency [10] | outcome [11] | Potency [12] | Potency [13] | outcome [14]

CCCCCCO
inactive: outcome [1] | outcome [2] | outcome [3] | outcome [4] | Potency [5] | outcome [6] | Potency [7] | Potency [8] | max response [9] -0.525% and 0.519% | Potency [10] | outcome [15] | outcome [11] | Potency [12] | Potency [13] | outcome [14]

COCCOC(=O)c1ccccc1C(=O)OCCOC
inactive: outcome [1] | outcome [2] | outcome [3] | outcome [4] | Potency [5] | outcome [6] | Potency [7] | Potency [8] | Potency [16] | Potency [10] | outcome [11] | Potency [12] | Potency [13] | outcome [14]

O=C1c2ccccc2CCc2ccccc21
inactive: outcome [1] | outcome [3] | outcome [4] | outcome [17] | outcome [18] | Potency [19] | Potency [5] | outcome [6] | outcome [20] | Potency [7] | Potency [8] | Potency [16] | max response [9] -14.3% and 0.842% | Potency [10] | outcome [15] | outcome [11] | Potency [12] | Potency [13] | outcome [14]

OCc1cccc(Oc2ccccc2)c1
inactive: outcome [1] | outcome [2] | outcome [3] | outcome [4] | Potency [5] | outcome [6] | outcome [20] | Potency [7] | Potency [8] | Potency [10] | outcome [11] | Potency [12] | Potency [13] | outcome [14]

CCOCCOCCOCCO
inactive: outcome [1] | outcome [2] | outcome [3] | outcome [4] | Potency [5] | outcome [6] | outcome [20] | Potency [7] | Potency [8] | Potency [16] | max response [9] 3.42% and 9.26% | Potency [10] | outcome [15] | outcome [11] | Potency [12] | Potency [13] | outcome [14]

Nc1nc(N)nc(-c2ccccc2)n1
inactive: outcome [1] | outcome [2] | outcome [3] | outcome [4] | Potency [5] | outcome [6] | outcome [20] | Potency [7] | Potency [8] | max response [9] -23.1% and 0.641% | Potency [10] | outcome [15] | outcome [11] | Potency [12] | Potency [13] | outcome [14]

O=C(O)c1ccc(C(=O)O)c(C(=O)O)c1
inactive: outcome [1] | outcome [2] | outcome [4] | outcome [17] | outcome [18] | Potency [19] | Potency [5] | outcome [6] | outcome [20] | Potency [7] | Potency [8] | Potency [16] | max response [9] -1.73% and 1.6% | Potency [10] | outcome [15] | outcome [11] | Potency [12] | Potency [13] | outcome [14]

C[C@]12CC[C@@H]3c4ccc(O)cc4CC[C@H]3[C@@H]1C[C@@H](O)[C@@H]2O
inactive: outcome [1] | outcome [2] | outcome [3] | outcome [4] | Potency [5] | outcome [6] | outcome [20] | Potency [7] | Potency [8] | Potency [16] | max response [9] -25.2% | Potency [10] | outcome [15] | outcome [11] | Potency [12] | Potency [13] | outcome [14]

C=CC(C)CCCC(C)(C)O (configuration not stated)
inactive: outcome [1] | outcome [2] | outcome [3] | outcome [4] | Potency [5] | outcome [6] | outcome [20] | Potency [7] | Potency [8] | Potency [10] | outcome [15] | outcome [11] | Potency [12] | Potency [13] | outcome [14]

CN(C)c1ccc(Cc2ccc(N(C)C)cc2)cc1
active: Potency [5] 22 µM and 21.9 µM | Potency [8] 21.9 µM | Potency [9] 19.6 µM and 24.5 µM
inactive: outcome [1] | outcome [2] | outcome [3] | outcome [18] | Potency [19] | outcome [6] | outcome [20] | Potency [7] | Potency [16] | Potency [10] | outcome [15] | outcome [11] | Potency [12] | Potency [13] | outcome [14]

COc1ccccc1OCC(O)CO (configuration not stated)
inactive: outcome [1] | outcome [2] | outcome [4] | Potency [19] | Potency [5] | outcome [6] | Potency [7] | Potency [8] | max response [9] 1.4% and 1.84% | Potency [10] | outcome [15] | outcome [11] | Potency [12] | Potency [13] | outcome [14]

CCCCOC(=O)c1ccc(N)cc1
inactive: outcome [1] | outcome [2] | outcome [4] | Potency [19] | Potency [5] | outcome [6] | outcome [20] | Potency [7] | Potency [8] | Potency [10] | outcome [11] | Potency [12] | Potency [13] | outcome [14]
